Sampled rows, rich in hits. Any-hit rate of the full collection: about 2.2%.
CHRM1 agonist = human M1 muscarinic receptor agonists, primary screen, Fluo-8 calcium fluorescence, CHO-K1 cells, HTS; Muscarinic acetylcholine receptor M1 (Homo sapiens), P11229; 360,000 tested, 0.33% active; activation, % at 3 µM; CHO-K1 hM1, agonist mode; 0% DMSO, 100% acetylcholine EC100;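 active means activation above the run's mean compound activation plus 3 SD, cut at about 16% in these data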;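 further: peak over basal fluorescence ratio within a 140 s kinetic read after compound addition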
CHRM4 agonist = human M4 muscarinic receptor agonists, primary screen, CHO-K1 cells, Fluo-8 calcium fluorescence. Muscarinic acetylcholine receptor M4 (Homo sapiens), P08173. CHO-K1 hM4/Gqi5; vehicle 0%, full acetylcholine response 100%. activation, % at 3 µM. 360,000 tested, 0.14% active. AID 624127, 2012;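 active means activation above the run mean over all test wells plus 3 SD, cut at about 32% in these data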;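 further: peak over basal fluorescence ratio per well then scaled between controls; 0% = DMSO wells and 100% = acetylcholine at EC100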
Target sequence (P08173 whole entry, looked up): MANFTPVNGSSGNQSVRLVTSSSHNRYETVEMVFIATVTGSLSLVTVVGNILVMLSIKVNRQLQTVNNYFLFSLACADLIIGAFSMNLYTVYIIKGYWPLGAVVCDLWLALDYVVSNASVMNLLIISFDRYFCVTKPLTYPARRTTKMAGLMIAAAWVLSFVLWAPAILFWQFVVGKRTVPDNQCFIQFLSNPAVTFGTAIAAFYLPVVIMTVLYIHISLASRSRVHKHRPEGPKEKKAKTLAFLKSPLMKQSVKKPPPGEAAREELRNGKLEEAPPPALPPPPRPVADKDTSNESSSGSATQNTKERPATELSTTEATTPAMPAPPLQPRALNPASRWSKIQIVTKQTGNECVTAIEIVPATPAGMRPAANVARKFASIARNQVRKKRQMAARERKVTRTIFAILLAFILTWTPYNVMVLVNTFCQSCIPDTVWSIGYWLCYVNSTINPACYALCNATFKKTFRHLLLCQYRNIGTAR
CHRM4 PAM = human M4 muscarinic receptor positive allosteric modulators, primary screen, CHO-K1 cells, Fluo-8 calcium fluorescence. AID 624126, 2012. 360,000 tested, 0.4% active. CHO-K1 hM4/Gqi5, ACh EC20; 0% = ACh EC20, 100% = maximal ACh. activation, % at 3 µM;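 active means activation above its plate's cutoff, the mean activation of sample wells plus 3 SD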
CHRM4 antagonist = human M4 muscarinic receptor antagonists, primary screen, CHO cells, Fluo-8 calcium fluorescence; Muscarinic acetylcholine receptor M4 (Homo sapiens), P08173; CHO-hM4 cells, ACh EC80; inhibition, % at 3 µM; 360,000 tested, 0.73% active; AID 624125, 2012;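 active means inhibition above its plate's cutoff, the mean inhibition of sample wells plus 3 SD, cut at about 27% in these data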;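 further: 0% = acetylcholine EC80 with DMSO and 100% = DMSO without agonist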
CHRM1 antagonist = human M1 muscarinic receptor antagonists, primary screen, CHO-K1 cells, Fluo-8 calcium fluorescence, 1536-well; Muscarinic acetylcholine receptor M1 (Homo sapiens), P11229; CHO-K1 hM1, ACh EC80 antagonist; inhibition, % at 3 µM; 360,000 tested, 1.3% active; AID 588852, 2011;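 active means percent inhibition above its own plate's cutoff, namely the mean of that plate's compound wells plus 3 SD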;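 further: peak over basal fluorescence ratio during 140 s after agonist addition; 0% = ACh EC80 plus DMSO and 100% = DMSO alone without agonist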
M1 PAM = human M1 muscarinic receptor positive allosteric modulators, primary screen, CHO-K1 cells, Fluo-8 calcium fluorescence, 1536-well | 360,000 tested, 0.088% active | AID 588819, 2011 | activation, % at 3 µM | Muscarinic acetylcholine receptor M1 (Homo sapiens), P11229 | CHO-K1 hM1, ACh EC20; 0% = ACh EC20, 100% = maximal ACh; in the data active means activation above about 19%, passing the limit was not always enough
* hit, by the source's call; + = active, no number.

SMILES	CHRM1 agonist	CHRM4 agonist	CHRM4 PAM	CHRM4 antagonist	CHRM1 antagonist	M1 PAM
CCOC(=O)Cc1csc(NC(=O)c2cccnc2)n1	-3	1	-3	6	-1	2
CCn1c(COc2ccccc2)nnc1SCC(=O)C(C)(C)C	-3	4	26*	-3	2	0
O=C(CNC(=O)C1CCCCC1)NC1CCCCC1	-2	-1	1	5	-1	0
C#CCOCCOCCOCCNc1nc(N2CCN(C(=O)CCCCCCCCCCNC(=O)[C@H]([C@@H](C)CC)n3cc(CCCCN=C(N)N)nn3)CC2)nc(N2CCN(C(=O)CCCCCCCCCCNC(=O)[C@H](CO)n3cc(CCCCCN)nn3)CC2)n1	-11	1	-13	34*	20	-26
Cc1cc(C)c(NC(=O)CN2C(=O)NC3(CCCCC3)C2=O)c(C)c1	-3	1	9	2	-9	8
CC1=NOC(=O)/C1=C\c1ccc(-c2ccc(Br)cc2)o1	5	10	-11	34*	34*	-1
CN(C)S(=O)(=O)c1ccc2nnn(OCC(=O)NC3CCS(=O)(=O)C3)c2c1 (configuration not stated)	-2	2	7	-1	-2	5
CCOc1ccc(CN2CCNC(=O)C2CC(=O)NCc2csc(C)n2)cc1 (configuration not stated)	-3	0	3	7	5	0
COc1ccc(NC2CCCN(C(=O)c3ccc(OC)cc3OC)C2)cc1 (configuration not stated)	5	11	-2	31*	-3	12
O=C(Nc1ccc(-n2ccc(C(F)(F)F)n2)cc1)Nc1cccc(Cl)c1	4	18	-50	27*	45*	-19
Cc1ccc(S(=O)(=O)Nc2ccc3c(c2)CC(=O)N([C@H](C)CO)C[C@@H](C)[C@H](CN(C)S(=O)(=O)c2ccccc2)O3)cc1	-10	-1	-21	33*	-2	-1
Cc1ccc(-c2cc(C(=O)N3CCN(c4ccccc4O)CC3)c3ccccc3n2)o1	4	16	-9	11	42*	-14
CCOC(=O)c1ccc(N2C(=O)C(O)=C(C(C)=O)C2c2ccccn2)cc1 (configuration not stated)	-2	0	-4	-1	3	4
CC1CCCC(C)N1CCCNC(=O)c1ccc2c(c1)NC(=O)c1ccccc1S2 (configuration not stated)	-6	0	-12	14	84*	-24
CC(C)(C)CC(C)(C)NCC(O)COc1ccc2c(c1)CCC2 (configuration not stated)	-3	13	-18	17	49*	-24
O=C(CC1S/C(=N/N=C/c2c[nH]c3ccc(OCc4ccccc4)cc23)NC1=O)Nc1ccccc1 (configuration not stated)	-2	0	4	2	5	1
COc1ccc(/C=C(\NC(=O)c2ccco2)C(=O)Nc2ccc(C(C)=O)cc2)cc1	-1	1	10	-7	-6	8
CCN(CC)S(=O)(=O)c1ccc(C(=O)OCn2nnc3ccccc3c2=O)cc1	-2	14	-8	6	+	-15
O=C(Nc1ccc([N+](=O)[O-])cc1)Nc1ccc(OC(F)F)c(Cl)c1	1	11	-13	17	40*	-15
COc1ccc(CNC(=O)COC(=O)CN2C(=O)C3CC=CCC3C2=O)cc1 (configuration not stated)	3	2	18	3	-24	26*
CCCCn1c(Cc2ccccc2)n[nH]c1=S	-5	0	-28	83*	86*	-20
CCCCn1c(N)c(N(CCOC)C(=O)c2cc(S(=O)(=O)N3CCOCC3)ccc2F)c(=O)[nH]c1=O	0	1	6	-18	-9	4
O=C(CCN1CCOCC1)N1c2ccccc2Sc2ccc(Cl)cc21	-8	1	-19	57*	100*	-29
COc1ccccc1N1CCN(C(=O)NCc2cccc(C(F)(F)F)c2)CC1	5	6	-12	10	-5	6
CCN1C(=O)[C@H]2[C@@H](c3ccc(-c4ccccc4)cc3)N3CCCC[C@@]3(C(=O)OC)[C@H]2C1=O	2	14	24*	-6	-18	20
SMILES	CHRM1 agonist	CHRM4 agonist	CHRM4 PAM	CHRM4 antagonist	CHRM1 antagonist	M1 PAM
O=C(CCC1CCCN(C(=O)c2ccoc2)C1)NCc1ccc(F)c(F)c1 (configuration not stated)	-4	-1	-1	-1	0	5
Cc1ccc(C(C)C)c(OCCN)c1	-8	1	1	3	6	2
COCCCNC(=O)C1CCN(c2ncccn2)CC1	-4	1	-2	-2	-1	-3
CCN1CCN(C(=O)/C=C/c2ccc(OC)cc2)CC1	-5	1	12*	-24	-22	13
Nc1c(C(=O)NCc2ccc3c(c2)OCO3)nnn1Cc1ccc(Br)cc1	16*	30	1	17	0	7
CCN(CC)CC#CCC(C)(c1ccccc1)c1ccccc1	-5	3	-37	63*	72*	-21
NC(=O)C1=C[C@H](c2coc3ccccc3c2=O)C[C@H](OCc2ccc(CO)cc2)O1	-5	3	8	7	0	6
COC(=O)[C@H]1C[C@H](C(=O)O)[C@@H](C)C1(C)C	-2	3	6	10	4	2
CC(=O)Nc1ccc(NC(=O)CCC(=O)OCC(=O)c2ccc(C)c([N+](=O)[O-])c2)cc1	-4	0	-3	-1	0	3
Cc1nn(C)cc1CN(C)C(=O)c1cc(-c2ccccc2)nc2ccc(Br)cc12	-1	18	-17	7	34*	-7
COc1ccc(OC)c(NC(=O)c2sc3ncnc(N4CCN(c5ccccn5)CC4)c3c2C)c1	-3	1	19*	-22	-9	6
CCOC(=O)c1[nH]ncc1CN1CCCC(C(=O)c2ccc(SC)cc2)C1 (configuration not stated)	-14	1	1	-5	3	-6
COc1cccc(CC2(CO)CCN(Cc3cnc(N4CCOCC4)s3)CC2)c1	-5	1	-2	16	0	2
COc1ccccc1NC(=O)CSc1nc2ccccc2c(=O)n1C	-3	12	-5	-10	5	-10
COc1cccc2cc(-c3ccccc3)oc12	-2	-1	4	-8	-11	4

Bioassay records: PubChem BioAssay, The Scripps Research Institute Molecular Screening Center
